Pf Dd2 inh: qHTS Primary assay for Inhibitors of Plasmodium falciparum Dd2 growth in vitro. P. falciparum Dd2 growth, SYBR Green, 72 h. Potency, µM (top dose mostly 28.9 µM), usual class: inhibitors. 120,000 compounds, 4.3% hits; active = well fitted inhibition curve with a large enough effect; also: nearly all actives have a fitted effect of over 65% in size
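Infected erythrocytes (Dd2, 0.3% parasitemia, 2.5% hematocrit final) are added to compound in RPMI-1640/Albumax II medium, grown 72 h at 37C in low oxygen, then lysed with saponin/Triton-X containing SYBR Green and read by fluorescence.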
Each line names hits and unclear results; the compound was inactive in the other large screens. Only a selection was taken, and hits are over-represented in it overall.

CCOc1ccc(C2CC(=O)c3c([nH]c(C(=O)OC4CCC(C)CC4)c3C)C2)cc1 (stereo not drawn)	none
COCC(=O)N[C@H]1C[C@H]2C(=O)NC[C@@H](CCC(=O)NCc3cccnc3)N2C1	none
Cc1n[nH]c(C)c1Cc1ccc(C(=O)N2CCc3c(nc4cc(-c5ccccc5)[nH]n4c3=O)C2)o1	none
N#Cc1cccc(CN2Cc3[nH]cnc3C[C@H]2c2nc(-c3ccccc3)no2)c1	none
O=S(=O)(Nc1nc2n(n1)C(c1ccc(F)cc1)C=C(c1ccccc1)N2)c1ccc(Cl)cc1 (stereo not drawn)	none
COCCN1CC(CO)C2(CCN(C(=O)COc3ccccc3)CC2)C1 (stereo not drawn)	none
Cc1nc2c(c(-c3ccc(Cl)cc3)n1)CN([S+](=O)([O-])c1c(C)noc1C)CC2	none
COc1cccc(CC(=O)NCCC2CCN(C(=O)Nc3ccccc3C)CC2)c1	none
Cc1ccc(CN2C(=O)c3ccccc3Sc3ccc(C(=O)N4CCC5(CC4)OCCO5)cc32)cc1	Pf Dd2 inh 8.91µM
Clc1ccc(-c2nc(C3CC3)nc3c2CCN(Cc2ccccc2)CC3)cc1	none
Cc1cc(C(=O)N2CC[C@H](NS(=O)(=O)c3cn(C)cn3)C[C@H]2C(=O)N[C@@H](Cc2cccs2)C(N)=O)n(C)n1	none
CCOC(=O)c1sc(NC(=O)c2nc3nc(C)cc(C(F)F)n3n2)c(C(=O)OC)c1C	none
CC1=C[C@@H](CNC(=O)CCCC(=O)O)[C@H](C(C)C)C[C@H]1Cc1nc2ccccc2[nH]1	none
O=C(CN1CCCc2nc(-c3ccncc3)ncc2C1=O)NCc1cc(F)ccc1F	none
CCOCCCNC(=O)c1c(C)noc1-c1ccc(OC(F)(F)F)cc1	none
COc1ccc(CN(Cc2ccco2)C(=O)COc2ccccc2Cl)cc1	none
COc1ccc(-c2nc3n(n2)C(c2ccccc2)C(C(=O)Nc2cccnc2)=C(C)N3)cc1 (stereo not drawn)	none
Cc1ccc(C(c2sc3nc(-c4ccco4)nn3c2O)N2CCCC2)cc1 (stereo not drawn)	none
Cc1cc(C)cc(NC(=O)N2CCCC(Cn3cnc4cccnc43)C2)c1 (stereo not drawn)	none
CC(C)N1C(=O)C(CC(=O)N2CCCC2)=C2CCCCC21 (stereo not drawn)	none
COCCN1CCCCCC(O)c2cc(C(=O)NCc3cc(F)cc(F)c3)ccc21 (stereo not drawn)	Pf Dd2 inh 13µM
COc1ccc(-c2nc3c(c(=O)[nH]2)CCN(S(=O)(=O)c2cccs2)C3)cc1	none
O=S(=O)(c1cccs1)N1CCc2nc(C3CC3)nc(-c3ccc(Cl)cc3)c2C1	none
Cn1c(=O)c2c(-c3ccccc3Br)n(CCc3ccccc3)cc2n(C)c1=O	none
Cc1ccc(C(C)C)c(OCC(=O)NCC2(N3CCOCC3)CCCCC2)c1	none
O=C(c1ccccc1Cl)N1CCN(CCc2ccccn2)CC1	Pf Dd2 inh 3.5µM
COCCN(C)C[C@@H]1CN(C(=O)c2ccc(-c3ccco3)cc2)C[C@@H]1CO	none
COc1ccc(NC(=O)[C@H](Cc2ccccc2)N2Cc3ccccc3C2=O)cc1OC	none
O=C1[C@@H]2C[C@@H](CN2Cc2ccccn2)Oc2ccccc2N1CC1CC1	none
COc1ccc(-c2noc([C@@H]3CCCN3C(=O)c3ccc(C(C)(C)C)cc3)n2)cc1	none
C[C@@H]1C(=O)O[C@H]2[C@H]1CC[C@@]1(C)Cc3sc(NS(=O)(=O)c4ccc(Cl)cc4)nc3[C@@H](C)[C@H]21	none
Cc1ccc(C(=O)N2CCc3sc(C(=O)NCc4cc(F)cc(F)c4)cc3C2)cc1	Pf Dd2 inh 8.9µM
CC(=O)Nc1ccc(CN2CCC3(CC2)CC(c2cccc(C(F)(F)F)c2)=NO3)cc1	Pf Dd2 inh 10µM
O=C(O)c1ccnc(-c2ccnc(NCCc3noc(C4CCC4)n3)n2)c1	none
Cc1c(C2=CCN(S(=O)(=O)c3cccc(Cl)c3)CC2)c2ccccc2n1CC(=O)N1CCCC1	none
Cc1c(C(=O)N2CCCCC2)c(S(=O)(=O)NCc2ccc(N(C)C)cc2)c(C)n1C	none
Cc1ccc(C(=O)N2CCc3sc(C(=O)NCc4cccc(F)c4)cc3C2)cc1	none
CC(C)NC(=O)N1CCC2(CC1)CN(C(=O)c1ccnc(N)c1)Cc1ccccc1O2	none
Cc1ccc(S(=O)(=O)Nc2ccc(C)n(CC(=O)Nc3ccc(C)cc3C)c2=O)cc1	none
C=CCC(O)(CC=C)CNC(=O)C1CCC(=O)N(CCc2ccccn2)C1 (stereo not drawn)	none
FC(F)(F)CN1C2CCC1CN(c1nccc(Nc3ccccc3Cl)n1)C2	Pf Dd2 inh 8.9µM
COCCn1ncc(N2CCC(NC(=O)CCC(C)C)CC2)cc1=O	none
CNC(=O)c1cnn2c1CN(C(=O)OC)CC2	none
O=C(c1cc2c(s1)CCC(C(=O)N1CCN(C3CCCCC3)CC1)C2)N1CCCC1 (stereo not drawn)	none
CCNC(=O)CN1CCCC(N2CCN(Cc3ccc4c(c3)OCO4)CC2)C1 (stereo not drawn)	none
Cc1ccc(-n2ncc(C(=O)NCCN3CCC(Cc4ccccc4)CC3)c2C2CCN(C(=O)OC(C)(C)C)CC2)cc1	Pf Dd2 inh 3.2µM
Cc1ccccc1C(=O)NC1CCN(c2cc(-c3ccc(Cl)cc3)[nH]n2)C1 (stereo not drawn)	none
O=C1CCC(CCC(=O)N2CCCC2c2ccc(F)cc2)(Cc2cccc3ccccc23)N1 (stereo not drawn)	none
CCCn1cc(C2CCN(S(=O)(=O)c3ccccc3Cl)CC2)c2ccccc21	none
COc1ccc(OCC(=O)N2CCC(Cc3nc(-c4ccc(OC)cc4)no3)CC2)cc1	Pf Dd2 inh 11µM
COc1ccc(CNC(=O)C[C@@H]2c3nc(NC(=O)c4c(F)cccc4F)sc3C[C@@H]3[C@](C)(CO)[C@H](O)CC[C@]32C)cc1	Pf Dd2 inh 7.9µM
COc1ccc(CNC(=O)CCCN2C(=O)CSc3c2c(C)nn3-c2ccccc2)c(OC)c1	none
Cc1ccc(NC(=O)NCC2CCOCC2)c(C)c1	none
CCN(CCCNC(=O)c1cc2c(=O)n(C)c3ccccc3c2s1)Cc1ccccc1	Pf Dd2 inh 5µM
CCOC(=O)c1ccc(OCC2c3cc(OC)c(OC)cc3CCN2C(=O)Cc2ccc(F)cc2)cc1 (stereo not drawn)	Pf Dd2 inh 10µM
O=C(c1ccccc1)N1CCN(CCc2ccccn2)CC1	none
O=C(NCc1ccc2c(c1)OCO2)[C@@H]1C[C@H](c2ccc(F)cc2)N([S+](=O)([O-])C2CC2)C1	none
c1ccc(Nc2ncc(-c3ccccc3)c3c2OCC3)cc1	Pf Dd2 inh 22µM
CNC(=O)CCc1ccc2c(c1)CN(C(C)=O)CCO2	none
COc1ccc(OC)c(Nc2sc(C(=O)c3ccccc3)c(N)c2S(=O)(=O)c2ccccc2)c1	Pf Dd2 inh 8.9µM
Cc1cc(C)c(C)c(S(=O)(=O)N2CCC(c3c[nH]c4c(C)cccc34)CC2)c1C	none
Cc1ccccc1-c1nc2cnccn2c1NCCC(=O)N1CCC(C)CC1	none
Cc1ccc(C(N)=O)cc1-c1cc(NCc2cccnc2)nc2[nH]ccc12	none
Cc1c(CC(=O)NC2CCOCC2)c2c(n1Cc1ccc(F)cc1)CCCC2=O	none
COc1cc(=O)n2c(c1C(=O)Nc1cccc(C)c1C)CCCC2	none
Fc1cccc(-c2cnc(Nc3cncnc3)c3c2CCO3)c1	none
COc1ccccc1N1CCN(CC(O)COc2cc(C)cc(C)c2)CC1 (stereo not drawn)	none
Cc1cnc(C(=O)N[C@@H]2CCC[C@@H]2C(=O)NCc2ccc(C(C)C)cc2)cn1	none
O=C1CCN(C(=O)CCCc2ccccc2)CCCC(c2nc(-c3cccnc3)no2)CCN1 (stereo not drawn)	none
CC(C)N1CCN(C2CCN(c3ccc4c(c3)CCC4)CC2)CC1CCO (stereo not drawn)	none

Assay outcomes: PubChem, National Center for Advancing Translational Sciences (NCATS)
